An excerpt weighted towards active compounds, which were near 19% of everything screened.
TDP1 cell CPT – growth inhibition of DT40 Tdp1-/-;hTDP1 cells with camptothecin (screen for TDP1 inhibitors); chicken DT40 Tdp1-/-;hTDP1 cells + 20 nM CPT, ATP luminescence, 48 h; Potency, µM (top dose mostly 46.2 µM), for the others: at the highest dose activity change, negative = growth inhibition, hits mostly inhibitors; actives 12% (n = 420,000); AID 686979; note: potency is the fitted concentration of half-maximal effect; % is set by controls: 0 for no effect and ±100 for the full control effect; nearly all actives have a fitted effect of over 55% in size
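Chicken DT40 Tdp1-/- cells stably complemented with human TDP1 were seeded at 400 cells/well in medium containing 20 nM camptothecin, exposed to pin-transferred compounds, and grown at 37 °C for at least 48 hr. Viability was read as ATP luminescence.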
MCF10A rereplic – induces DNA re-replication in MCF 10a normal breast cells | AID 624296 | Potency, µM (series often up to 46.1 µM), without a hit: at the highest dose activity, positive = re-replication, usual class: activators | MCF 10A DNA re-replication, Hoechst nuclear intensity, 48 h | actives 2.9% (n = 350,000); note: potency is the fitted concentration of half-maximal effect; % of control where 0% means no effect; nearly all actives have a fitted effect of over 50% in size
SW480 rerep – DNA re-replication induction in SW480 cells. SW480 DNA re-replication, Hoechst DNA content imaging, 48 h. Potency, µM (highest dose often 46.1 µM), inactives show at the highest dose re-replication activation, actives largely listed as activators. actives 1.8% (n = 340,000). AID 624297; note: potency is the fitted concentration of half-maximal effect; % of control where 0% means no effect; nearly all actives have a fitted effect of over 55% in size
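DNA re-replication was detected as more nuclei of elevated Hoechst intensity after 48 hr exposure to compound (23 nL pinned per well of 250 cells).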
IL1B secr inh – blocks inflammasome-driven IL-1 beta release. THP-1 LPS/ATP IL-1B secretion, AlphaLISA, 16 h; stronger effect = lower value. AID 743279. actives 4.7% (n = 360,000). activity change, % at 57.5 µM; in the data active = activity change below about -50%; inconclusive = mostly about -30% to -49%; note: % is set by controls: 0 for no effect and ±100 for the full control effect
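Secreted IL-1B measured by AlphaLISA bead assay after 16 h compound exposure of THP-1 cells; compounds (final up to 57.5 uM) added 1 h before LPS (250 ng/mL) and ATP (1.25 mM) stimulation; lower signal means less secretion.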
BCR signal inh – blocks chronic active B-cell receptor signaling; actives 0.05% (n = 340,000); Potency, µM (doses to about 46.1 µM), inactives show top-dose activity change, negative = inhibition, actives largely listed as inhibitors; ABC-DLBCL IkBa-CBG/CBR reporter, luminescence ratio, 4 h; active = well fitted inhibition curve with a large enough effect in the signal ratio, with a control signal flat, not every such curve was filed as active; inconclusive = small, poorly fitted or top-dose-only effect, or effect the other way, or a change in a side signal; the % refers to the signal ratio;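 note: potency is the fitted concentration of half-maximal effect; plate controls were basal doxycycline-induced cells for no effect and cells given 10 µM MG132 for full effect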
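Compounds up to 46 uM were incubated four hours with TMD8 cells whose green CBG68 luciferase is fused to IkappaBalpha; red CBR luminescence normalised the signal, and concentration-effect curves were fitted to fusion, red and ratio data.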
DT40 TDP1 no CPT – qHTS for Inhibitors of human tyrosyl-DNA phosphodiesterase 1 (TDP1): qHTS in cells in absence of CPT | DT40 Tdp1-/- hTDP1 cells, no CPT, ATP luminescence, 48 h | Potency, µM (highest dose often 46.2 µM), for inactives: top-dose activity change, negative = growth inhibition, usual class: inhibitors | actives 15% (n = 420,000); note: potency is the fitted concentration of half-maximal effect; % is set by controls: 0 for no effect and ±100 for the full control effect; nearly all actives have a fitted effect of over 55% in size
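Cells were dispensed at 400 per well, compounds added by pin tool, plates incubated ≥48 hr at 37 °C, then CellTiter-Glo added for 30 min at room temperature before luminescence reading. Line: DT40 Tdp1-/- complemented with hTDP1; camptothecin omitted.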
Starred values were filed as active, the others as inactive; ? = inconclusive; · = no result shown. Unless noted, calls come from the whole dose curve; as a rule, active = well fitted curve in the direction sought with a large enough effect; inconclusive = small, poorly fitted or top-dose-only effect, or another doubt; inactive = no such curve, though single readings can be large; an effect the other way counts as inactive or inconclusive.

SMILES	TDP1 cell CPT	MCF10A rereplic	SW480 rerep	IL1B secr inh	BCR signal inh	DT40 TDP1 no CPT
CC(=O)N1CCOc2ccc(S(=O)(=O)NC(C)c3ccccc3)cc21 (configuration not stated)	-6.1%	5.9%	13.5%	52.6	1.2%	-2.2%
Cc1ccc(NC(=O)Cn2c(=O)cc(-c3ccccc3)c3c(C)nn(C)c32)c(Cl)c1	-27.3%	·	·	·	·	-14.8%
Cc1ccsc1C(=O)N(C)C1CCS(=O)(=O)C1 (configuration not stated)	2.5%	-7.6%	?	6.8	5.4%	13.7%
C/C(=C(/CCO)SS/C(CCO)=C(\C)N(C=O)Cc1cnc(C)nc1N)N(C=O)Cc1cnc(C)nc1N	·	1.5%	0.6%	·	·	·
COc1cccc(N2CCN(C(=O)Cn3nc(C)n4c(cc5c(OC)cccc54)c3=O)CC2)c1	0.6%	·	·	·	·	-18.5%
Cc1ccc(OCC(=O)N2N=C(c3ccncc3)CC2(O)C(F)(F)F)cc1C (configuration not stated)	?	?	?	5.5	-16.9%	20.6µM*
CC(=O)NS(=O)(=O)c1ccc(NC(=O)C(C)NS(=O)(=O)/C=C/c2ccccc2)cc1 (configuration not stated)	5.1%	7.7%	5.2%	-5.4	3.0%	1.3%
Nc1c(C(=O)Nc2nc3ccccc3s2)sc2nc(-c3cccs3)ccc12	11.6µM*	4.11µM*	?	-113.9*	?	20.6µM*
CCn1cc([N+](=O)[O-])c(C(=O)N2N=C(c3ccc4ccccc4c3)CC2c2cc(Br)ccc2O)n1 (configuration not stated)	?	?	?	?	19.1%	6.51µM*
Oc1cccc(CN2CCN(c3ncc(Cc4ccccc4)cn3)CC2)c1	?	·	·	11.5	·	?
COc1cc(Cl)c(C)cc1NC(=O)NC1COc2ccccc2C1 (configuration not stated)	-17.0%	·	·	·	·	-22.7%
COc1ccc(NS(=O)(=O)c2cccc(NC(=O)C3=NN(c4ccccc4)C(=O)CC3)c2)cc1	?	6.9%	-3.8%	13.3	-0.7%	14.6µM*
O=C(c1ccccc1)C1OC1C(=O)c1ccccc1 (configuration not stated)	4.11µM*	9.2µM*	14.6µM*	-95.7*	·	6.51µM*
COc1cc(/C=C2/NC(=O)N(Cc3ccccc3F)C2=O)cc(OC)c1OC	?	4.2%	-11.2%	?	14.0%	16.4µM*
COc1ccc(N2CCN(S(=O)(=O)c3ccc(OC)c(-c4noc(C)n4)c3)CC2)cc1	-14.1%	·	·	·	·	-20.0%
Cc1ccc(C(=O)/C=C/c2cn(CC(O)CN3CCCCCC3)c3ccccc23)cc1 (configuration not stated)	11.6µM*	·	·	·	·	20.6µM*
Cc1cccc(NC(=S)NC(=O)c2oc3ccccc3c2C)n1	?	18.4%	-9.6%	20.7	?	-41.1%
Cc1ccc2c(c1)S(=O)(=O)N(C)C(c1ccccc1)=C2	18.4µM*	?	-3.1%	-15.8	·	?
Cc1ccc(C(=O)Oc2ccc(Cl)c3cccnc23)cc1[N+](=O)[O-]	?	?	?	-16.0	?	20.6µM*
